Only some compounds are listed: those with a hit (about 1.2% of all), similar ones and a draw of the others.
PI5P4K alpha inh = blocks human PI5P4K alpha kinase activity; max response, %; P48426; 1.2% of 330,000 active; PI5P4Kalpha enzyme, ADP-Glo luminescence, 60 min; active compounds read low; active = max response of -50% or lower; inconclusive = between -30% and -50%; inactive = -30% or higher; also: value at the top dose of about 77 µM
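Enzyme plus substrate dispensed, test compounds pinned in, then ATP (5 microM final) added. After 60 min at RT, ADP-Glo reagent 1 for 45 min and reagent 2 for 30 min preceded luminescence imaging.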
PI4K2A block = PI4K2A (human) kinase inhibition; 0.13% of 420,000 active; activity change, negative = inhibition, % at 76.9 µM; purified PI4K2A, ADP-Glo luminescence, 1 h; active compounds read low; in the data active = activity change below about -50%; inconclusive = mostly about -30% to -49%;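 also: -100% = wells without enzyme as full effect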
Target sequence (Q9BTU6 whole entry, looked up): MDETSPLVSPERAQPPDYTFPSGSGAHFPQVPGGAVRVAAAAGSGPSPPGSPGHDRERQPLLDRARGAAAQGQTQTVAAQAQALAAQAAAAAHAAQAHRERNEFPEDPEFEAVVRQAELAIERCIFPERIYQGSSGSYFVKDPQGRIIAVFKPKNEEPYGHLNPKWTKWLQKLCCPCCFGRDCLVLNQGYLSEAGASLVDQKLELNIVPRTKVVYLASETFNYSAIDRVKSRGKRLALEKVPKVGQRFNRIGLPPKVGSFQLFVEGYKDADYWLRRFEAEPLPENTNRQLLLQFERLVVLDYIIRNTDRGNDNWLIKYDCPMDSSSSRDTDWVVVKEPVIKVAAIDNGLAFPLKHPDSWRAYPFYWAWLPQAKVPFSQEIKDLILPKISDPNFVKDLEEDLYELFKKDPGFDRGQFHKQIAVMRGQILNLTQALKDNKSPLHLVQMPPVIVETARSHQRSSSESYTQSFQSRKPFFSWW
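In this quantitative HTS, ADP production by PI4K2A was quantified luminescently after 1 h at ambient temperature; 100 microM adenosine served as plate-quality control.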
Pin1 inhibitor = inhibitors of human Pin1. Potency, µM (series often up to 115 µM), inactives show at the top dose activity, negative = inhibition, actives largely listed as inhibitors. AID 504891. Pin1 FP peptide displacement, HiFluor488, 10 min. Q13526. 0.009% of 390,000 active; active = well fitted inhibition curve with a large enough effect in the polarisation, with a control signal flat, not every such curve was filed as active; inconclusive = small, poorly fitted or top-dose-only effect, or effect the other way, or a change in a side signal; inactive = no such curve, though single readings can be large or run the other way; the % refers to the polarisation; also: potency is read from the fitted curve at half-maximal effect
GoLoco inh red = RGS12 GoLoco-Gai1 interaction inhibition; Gai1:RGS12 GoLoco peptide FP, rhodamine, 10 min; Potency, µM (series often up to 61.6 µM), for inactives: at the highest dose activity, negative = inhibition, usual class: inhibitors; 0.44% of 230,000 active; AID 880; active = well fitted inhibition curve with a large enough effect, not every such curve was filed as active; inactive = no such curve, though single readings can be large or run the other way; also: potency is read from the fitted curve at half-maximal effect; nearly all actives have a fitted effect of over 30% in size
GCN5L2 inh = inhibitors of human GCN5L2 histone acetyltransferase; GCN5L2 HAT assay, ThioGlo1 CoA-SH fluorescence; Potency, µM (top dose mostly 58.9 µM), without a hit: top-dose activity change, negative = inhibition, most hits filed as inhibitors; AID 504327; Q92830; 0.21% of 390,000 active; also: potency is read from the fitted curve at half-maximal effect
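Titration-based screen in which CoA formation is detected via maleimide probe ThioGlo1 (50uM) turning fluorescent on thiol reaction; substrates H3(1-25) 75uM and acetyl-CoA 70uM, GCN5L2 20nM, 20 min incubation at room temperature.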
PGK inhibitor = blocks T. brucei phosphoglycerate kinase; AID 602233; Potency, µM (titrated, usually from 57.5 µM), for inactives: at the highest dose activity change, negative = inhibition, hits mostly inhibitors; PGK/GAPDH coupled, Kinase-Glo luminescence, 60 min; 0.043% of 380,000 active; P07378; also: potency is read from the fitted curve at half-maximal effect; nearly all actives have a fitted effect of over 60% in size
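Recombinant glycosomal PGK reaction used 1,3-bisphosphoglycerate generated in-well by GAPDH (100nM final) in 100mM TEA pH 7.6, 5mM MgCl2, 0.01% Tween-20. After 60 minutes at room temperature, ATP was read by Kinase-Glo Plus luminescence end-point.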
* = called active by the depositor; i = inactive; u = inconclusive; x = no result shown; [ ] = another dose, or the depositor's remark. Unless noted, calls follow the shape of the dose curve; as a rule, active = well fitted curve in the direction sought with a large enough effect; inconclusive = small, poorly fitted or top-dose-only effect, or another doubt; inactive = no such curve, though single readings can be large; an effect the other way counts as inactive or inconclusive. Unless noted, % is scaled to controls: 0 for no effect and ±100 for the full control effect.

SMILES	PI5P4K alpha inh	PI4K2A block	Pin1 inhibitor	GoLoco inh red	GCN5L2 inh	PGK inhibitor
COc1cc(C=NNC(=O)c2ccc(NS(=O)(=O)c3cccs3)cc2)cc(Br)c1O	-82.3*	-2.3	-0.7%	x	-3.9%	-3.5%
CCC(c1nnnn1Cc1ccc(F)cc1)N1CCN(C)CC1 (stereo unspecified)	0.7	9.4	-2.3%	-3.9%	-13.9%	i
CCc1oc2ccccc2c1C(=O)c1cc(I)c(O)c(I)c1	x	-1.9	x	-1.5%	8.91µM*	x
COc1cccc(C(Nc2ccccc2)c2ccc3ccc(C)nc3c2O)c1 (stereo unspecified)	-3.3	3.1	x	x	x	x
Cc1cc(OCc2cc(C(=O)N(C)CCc3cnn(C)c3)no2)cc(C)c1Cl	-5.6	5.1	3.1%	x	-5.8%	i
COc1ccc(-c2nn(-c3ccccc3)cc2/C=C2/SC(=S)N(CCC(=O)O)C2=O)cc1	1.9	4.1	u	x	u	20µM*
[O-][n+]1c2c(nn1-c1ccccc1)/C(=N/O)CCC2	1.4	6.4	0.7%	9.3%	-2.9%	-1.0%
Nc1nc(N)c2nc(-c3ccccc3)c(N)nc2n1	u	-4.8	-2.1%	-0.9%	u	-9.7%
Cc1cc(Nc2ccccc2Cl)n2nc(-c3ccco3)nc2n1	x	-0.6	7.9%	x	-5.5%	-1.5%
Cc1cc(C)cc(N2C(=O)N(CC(=O)c3ccc(Br)cc3)c3ccccc3S2(=O)=O)c1	x	-3.5	45.4%	x	-8.9%	-3.9%
COc1ccc(-c2cc(C(F)(F)F)c3c(n2)sc2c(O)cc(=O)[nH]c23)c(OC)c1	u	-56.0*	u	170.6%	-29.3%	-2.3%
Cn1c(N2CCOCC2)cc(=O)n(C)c1=O	9.8	0.8	-0.1%	2.2%	-2.4%	7.7%
COC1=CC(=O)c2nc(Cl)ccc2C1=O	-13.6	-57.7*	x	x	x	x
Cc1cc2c(SCC(=O)Nc3cccc(O)c3)ncnc2s1	-74.4*	-2.4	-1.1%	x	x	i
O=Cc1ccc(N2CCN(S(=O)(=O)c3ccc4c(c3)CC(=O)N4)CC2)cc1	x	-56.1*	x	x	x	x
O=C(c1ccco1)N1CCc2ccccc21	2.8	-3.8	-2.0%	-2.2%	-3.3%	-1.5%
O=C(CN1CCN(S(=O)(=O)c2cccc(F)c2)CC1)NCC1(N2CCOCC2)CCCCC1	-1.0	-2.9	1.7%	x	-8.0%	-2.9%
CCOC(=O)c1nn(-c2ccccc2)c(=O)c2c(N)scc12	-60.5*	u	u	-9.7%	-21.4%	-12.1%
CCOC(=O)N(O)c1ccc(C=Cc2ccccc2)cc1	-27.8	4.4	2.1%	x	x	28.2µM*
CCC12CCCN3CCc4c(n(c5ccccc45)C(O)(C(=O)OC)C1)C32 (stereo unspecified)	0.7	-4.2	u	23.8%	-0.5%	i
NNC(=S)Nc1cccc(-c2n[nH]c(=S)o2)c1	-75.9*	-0.4	u	-4.6%	-3.7%	-11.4%
O=C(C[n+]1cccc2ccccc21)c1ccc([N+](=O)[O-])cc1	-65.5*	-1.8	u	3.2%	-12.1%	-1.8%
N#CC1=C2SCN(Cc3ccco3)CN2C(=O)CC1c1cccc2ccccc12 (stereo unspecified)	-59.8*	-5.4	-9.4%	-24.6%	-25.7%	-0.4%
CC(C1SC(=S)NC1=O)C1SC(=S)NC1=O (stereo unspecified)	-77.5*	-26.5	x	x	x	-13.4%
CCOc1ccc(OC(=O)c2cn(-c3cccc(OC)c3)c(=O)c3ccccc23)cc1	x	-2.7	2.2%	x	-0.5%	1.2%
Cc1ccc(-c2nc3ccccc3nc2-c2ccccc2)cc1	6.7	-7.3	-0.7%	x	-5.0%	-2.2%
COc1ccc(NC(=O)C(c2ccnc3ccccc23)n2c(=O)c(-c3ccco3)nc3ccccc32)cc1 (stereo unspecified)	-24.2	-7.8	x	x	x	x
